DT40 TDP1 CPT: growth inhibition of DT40 Tdp1-/-;hTDP1 cells with camptothecin (screen for TDP1 inhibitors); chicken DT40 Tdp1-/-;hTDP1 cells + 20 nM CPT, ATP luminescence, 48 h; Potency, µM (doses to about 46.2 µM), inactives show at the highest dose activity change, negative = growth inhibition, actives largely listed as inhibitors; 420,000 tested, 12% active; further: potency means the concentration at half of the fitted maximal effect; nearly all actives have a fitted effect of over 55% in size
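Chicken DT40 Tdp1-/- cells stably complemented with human TDP1 were seeded at 400 cells/well in medium containing 20 nM camptothecin, exposed to pin-transferred compounds, and grown at 37 °C for at least 48 hr. Viability was read as ATP luminescence.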
HT1080-NT tox: kills 2HG-producing HT-1080-NT fibrosarcoma cells. 360,000 tested, 1.6% active. Potency, µM (doses to about 46.1 µM), inactives show top-dose activity, negative = less viability, usual class: cytotoxic. HT-1080-NT fibrosarcoma viability, CellTiter-Glo ATP luminescence, 48 h;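 further: NT is the 2HG producing partner of a matched IDH1 knockdown line; potency means the concentration at half of the fitted maximal effect; 0% = DMSO-treated cells and -100% = media-only wells without cells; nearly all actives have a fitted effect of over 55% in size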
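Viability of the 2HG-overproducing fibrosarcoma line after 48 hours of compound exposure at 37 degrees C was determined by luminescence with CellTiter-Glo, and concentration-effect curves were then fitted and categorized.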
12-LOX inh: inhibitors of human 12S-lipoxygenase ALOX12; P18054; purified 12hLO, xylenol orange hydroperoxide absorbance; Potency, µM (doses to about 108 µM), for the others: at the highest dose activity change, negative = inhibition, actives largely listed as inhibitors; 580,000 tested, 1.1% active; AID 1671190; further: potency means the concentration at half of the fitted maximal effect
Target sequence (P18054 whole entry, looked up): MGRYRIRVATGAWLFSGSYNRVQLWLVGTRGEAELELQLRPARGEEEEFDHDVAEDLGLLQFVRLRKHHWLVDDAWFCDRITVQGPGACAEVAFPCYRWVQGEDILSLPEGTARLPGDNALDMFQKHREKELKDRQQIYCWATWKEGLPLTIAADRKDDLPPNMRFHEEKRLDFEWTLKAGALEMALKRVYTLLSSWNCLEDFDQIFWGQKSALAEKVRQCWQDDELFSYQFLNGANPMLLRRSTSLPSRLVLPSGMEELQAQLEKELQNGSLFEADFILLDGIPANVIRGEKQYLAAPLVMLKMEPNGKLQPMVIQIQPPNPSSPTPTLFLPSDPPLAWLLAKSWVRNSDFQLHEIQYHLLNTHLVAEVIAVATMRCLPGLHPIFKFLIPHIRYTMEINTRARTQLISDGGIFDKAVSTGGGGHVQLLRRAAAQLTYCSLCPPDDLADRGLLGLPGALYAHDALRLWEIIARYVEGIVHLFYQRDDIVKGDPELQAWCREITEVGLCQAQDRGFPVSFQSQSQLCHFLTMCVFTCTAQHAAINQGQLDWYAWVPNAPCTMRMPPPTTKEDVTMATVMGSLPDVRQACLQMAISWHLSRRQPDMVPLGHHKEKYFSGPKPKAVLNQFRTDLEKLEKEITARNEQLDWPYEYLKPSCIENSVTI
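Purified human 12hLO at 150 nM in 25 mM Hepes, 0.01% Triton X-100, pH 7.0, preincubated 15 min at room temperature with compound. Reaction started with 40 uM arachidonic acid, 30 min at room temperature. Hydroperoxide measured by Fe-xylenol orange, 573/405 nm absorbance ratio.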
TDP1 cell noCPT: qHTS for Inhibitors of human tyrosyl-DNA phosphodiesterase 1 (TDP1): qHTS in cells in absence of CPT. 420,000 tested, 15% active. DT40 Tdp1-/- hTDP1 cells, no CPT, ATP luminescence, 48 h. AID 686978, 2013. Potency, µM (top dose mostly 46.2 µM), inactives show at the highest dose activity change, negative = growth inhibition, actives largely listed as inhibitors; further: potency means the concentration at half of the fitted maximal effect; nearly all actives have a fitted effect of over 55% in size
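Readout: luminescence from CellTiter-Glo after 30 min in the dark at RT. Cells: DT40 Tdp1-/- with stable hTDP1, 400/well. Exposure: compounds alone, ≥48 hr, 37 °C.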
IL-1B inflam inh: blocks inflammasome-driven IL-1 beta release; THP-1 LPS/ATP IL-1B secretion, AlphaLISA, 16 h; active compounds read low; 360,000 tested, 4.7% active; activity change, % at 57.5 µM; AID 743279; in the data active means activity change below about -50%; inconclusive means mostly about -30% to -49%
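THP-1 cells pretreated 1 hr with compounds (up to 57.5 uM final), then stimulated with LPS (250 ng/mL final) plus ATP (1.25 mM final); secreted IL-1B measured by AlphaLISA after 16 hr, decreased signal indicating inhibition.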
HT1080 IDH1KD tx: toxicity to HT-1080 IDH1 knockdown cells (counter line). HT-1080 IDH1 knockdown viability, ATP luminescence, 48 h. Potency, µM (doses to about 46.1 µM), for the others: top-dose activity, negative = toxicity, usual class: cytotoxic. 360,000 tested, 2% active;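 further: potency means the concentration at half of the fitted maximal effect; 0% = DMSO wells and -100% = cell-free medium wells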
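After a 2 h attachment period, IDH1KD HT-1080 cells took pin-transferred compound for 48 h at 37 °C; ATP-based luminescence after 10 min room-temperature reagent incubation reported viability.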
* hit, by the source's call; u = inconclusive; x = no result given; [ ] = remark or other dose. This excerpt belongs to a sample that is enriched for hits. Unless noted, the call rests on the fitted dose curve; in most records, active means well fitted curve in the direction sought with a large enough effect; inconclusive means small, poorly fitted or top-dose-only effect, or another doubt; inactive means no such curve, though single readings can be large; an effect the other way counts as inactive or inconclusive. Unless noted, on the % scale 0 is the no-effect control and ±100 the full control effect.

SMILES | DT40 TDP1 CPT | HT1080-NT tox | 12-LOX inh | TDP1 cell noCPT | IL-1B inflam inh | HT1080 IDH1KD tx
N/C(Cc1ccc([N+](=O)[O-])cc1)=N\OC(=O)c1cccc(Br)c1 | 15µM* | 0% | -4% | u | -5 | 7%
CC(=O)Nc1ccc(NC2=C(Cl)C(=O)c3ccccc3C2=O)cc1 | u | 4.6µM* | -1% | u | -98* | 2.9µM*
C=CCSC1=NC(=O)/C(=C/c2cccs2)S1 | u | 5% | u | u | -100* | -2%
COc1ccccc1NC1=C(Cl)C(=O)N(c2ccccc2)C1=O | 7% | 7% | -13% | 3% | 23 | 19%
C=C(C)C(=O)OCC(O)COc1ccc(C(C)(C)c2ccc(OCC(O)COC(=O)C(=C)C)cc2)cc1 (centres undefined) | 16µM* | u | 5% | 21µM* | -64* | u
Cc1ccc(C2CC(=O)C3=C(C2)OC(N)=C(C#N)C3c2ccc(Cl)c(Cl)c2)cc1 (centres undefined) | x | x | 40µM* | x | x | x
CC(C)Cn1c(=O)c2ccccc2n2c(CCC(=O)N3CCN(c4ccccc4)CC3)nnc12 | u | x | -19% | 16µM* | x | x
CCC(Oc1ccccc1)C(=O)Nc1cc(C(=O)OCc2cc(=O)n3oc(C)cc3n2)ccc1OC (centres undefined) | x | x | -6% | x | x | x
CCOC(=O)C1C(=O)NC(SCC(=O)Nc2nccs2)=C(C#N)C1c1ccccc1OCC (centres undefined) | u | 11% | x | 13µM* | -6 | 1%
CC(=O)Nc1cccc(C(=O)NC2CCCc3c2cnn3-c2ccc(C(C)(C)C)cc2)c1 (centres undefined) | u | -26% | -1% | u | 57 | u
CN(C)c1ncc2nc(CCc3ccccc3)c(=O)n(Cc3cccs3)c2n1 | u | x | u | 16µM* | x | x
CCCCCCCCN1C(=O)[C@H](CC(=O)NCC23CC4CC(CC(C4)C2)C3)C[C@@]2(C(=O)OC)CC(C)(C)CC=C12 | 4% | -1% | -1% | u | 9 | -7%
O=C(c1ccc(Cn2cc(Br)cn2)o1)N1N=C(C(F)F)CC1(O)C(F)F (centres undefined) | 20µM* | 13% | -7% | u | -3 | 0%
Cc1cccc(NC(=S)NC2CCCCCC2)c1C | 21µM* | -1% | 50µM* | 10µM* | 32 | -5%
CC(O)(c1ccc(F)c(F)c1)c1nc(-c2cccc(C(=O)O)c2)cs1 (centres undefined) | -27% | 2% | -7% | 2% | 15 | 0%
CCCCCCCCN1C(=O)[C@H](CC(=O)NCc2cccc(C(F)(F)F)c2)C[C@@]2(C(=O)OC)CCCCC=C12 | 21µM* | u | -1% | u | -55* | u
O=C(Cn1c2c(c(=O)n1Cc1ccccc1)CCN(Cc1ccccc1)C2)N1CCC(c2ccccc2)CC1 | x | x | 9% | x | x | x
CCCCc1c(-c2ccccc2OC)ncn1Cc1cccc(OC)c1 | x | x | 0% | x | x | x
CCCCN(C)C(=O)CC1CCN(c2ccnc(OC)n2)CC1 | x | x | 23% | x | x | x
CCc1ccc(NC(=O)Cn2cnc3sc(C)c(S(=O)(=O)N4CCC(C)CC4)c3c2=O)cc1 | -6% | x | u | -27% | x | x
Cc1ccsc1C(=O)N1CCC2(CC1)CC(N(Cc1ccccc1)C1CC1)CCO2 (centres undefined) | x | x | 30% | x | x | x
O=C(N/N=C/C=C/c1ccccc1)c1cccnc1 | 21µM* | -1% | 0% | u | -3 | -6%
C=Cc1ccc(Cn2c(C(=O)O)c(CNCc3ccccc3)c3ccc(OC)cc32)cc1 | u | x | 4µM* | 15µM* | x | x
CCN(CC)C(=O)c1cccc(-c2csc(C(O)c3cccc(OC)c3)n2)c1 (centres undefined) | 23µM* | u | 10% | 4.6µM* | -17 | u
COC1/C=C\OC2(C)Oc3c(C)c(O)c4c(c3C2=O)C2(C=C(NC(=O)/C(C)=C\C=C/C(C)C(O)C(C)C(O)C(C)C(OC(C)=O)C1C)C4=O)OCC(=O)O2 (centres undefined) | x | x | 5µM* | x | x | x
CCCCC(=O)NC(c1cccc([N+](=O)[O-])c1)c1ccc2cccnc2c1O (centres undefined) | 3.7µM* | u | u | 2.9µM* | 91 | u
COc1ccc(-c2ccc3nnc(CNC(=O)Cc4cccc(OC)c4)n3n2)cc1 | x | x | 16% | x | x | x
COc1cc(/C=C2\NC(=O)NC2=O)c(Br)cc1OCc1ccccc1F | x | x | 2% | x | x | x
Cc1nn(C)cc1CNc1nc(C)c(-c2ccn(CC3COc4ccccc4O3)n2)s1 (centres undefined) | u | x | 0% | 21µM* | x | x
CC(C)(C)C(=O)Nc1cccc(NC(=O)c2cc(Cl)ccc2F)c1 | x | x | 35% | x | x | x

Assay outcomes as filed in PubChem.
